Measured values reported in PubChem BioAssay.

What was measured:
[1] = system: Human papillomavirus type 1a protein E7 (residues 44-93); assay: HPV1a E7 fragment binders on microarrays, primary screen, biochemical, small-molecule microarray, residues 44-93, 635 nm fluorescence (AID 1108); conditions: small-molecule microarray binding, fluorescence 635 nm; higher = more signal;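 further: E7 fragment applied at 1 µg/mL in TBST for 1 h at 4 C; score combines spot fluorescence with its signal to noise ratio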
[2] = modulators of HCV replicon luciferase signal, primary screen, HCV replication inhibitor project, Huh7 cells, luciferase reporter (AID 1109); conditions: 48 h, higher = more signal;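 further: huh7 hepatoma cells harbouring a luciferase neomycin HCV replicon reporter; luciferase luminescence as measure of HCV replicon replication; test concentration not given here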
[3] = target: Left-right determination factor 2 (Homo sapiens) (UniProt O00292); assay: LEFTY2 binders on small-molecule microarrays, primary screen, biochemical, small-molecule microarray, 635 nm fluorescence scan (AID 1110); conditions: LEFTY2 binding, higher = more signal
Left-right determination factor 2 (Homo sapiens), sequence (O00292 whole entry, looked up): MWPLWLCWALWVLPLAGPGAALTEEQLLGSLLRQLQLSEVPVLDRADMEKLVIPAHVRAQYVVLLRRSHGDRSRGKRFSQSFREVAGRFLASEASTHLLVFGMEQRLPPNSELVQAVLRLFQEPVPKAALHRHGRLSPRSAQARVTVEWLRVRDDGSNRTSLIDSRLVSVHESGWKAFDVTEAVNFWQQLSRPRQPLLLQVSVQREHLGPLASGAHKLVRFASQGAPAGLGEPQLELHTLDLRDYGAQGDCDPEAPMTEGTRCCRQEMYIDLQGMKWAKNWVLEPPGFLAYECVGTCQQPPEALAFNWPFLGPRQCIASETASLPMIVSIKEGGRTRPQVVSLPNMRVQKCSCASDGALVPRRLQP

[4] = target: Calmodulin-1 (Homo sapiens) (UniProt P0DP23); assay: CALM1 binders on microarrays, EGTA buffer, profiling panel, biochemical, small-molecule microarray, Cy5-labelled CALM1 (AID 1111); conditions: Cy5-CALM1 binding fluorescence, higher = more signal;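 further: labelled calmodulin applied in Tris saline Tween buffer holding calcium plus EGTA and DTT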
[5] = target: Calmodulin-1 (Homo sapiens) (UniProt P0DP23); assay: calcium-bound CALM1 binders on microarrays, profiling panel, artefact control for SMM control-protein annotation, biochemical, small-molecule microarray, Cy5-labelled CALM1, plus calcium (AID 1112); conditions: Cy5-CALM1 binding fluorescence, higher = more signal;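 further: score merges spot fluorescence with signal to noise from triplicate slides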
[6] = small-molecule microarray binders of probe aWnt5a, primary screen, biochemical, biotinylated probe, 635/667 nm fluorescence (AID 1113); conditions: higher = more signal;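 further: score merges 667 nm fluorescence intensity with signal-to-noise per printed feature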
[7] = small-molecule microarray binders of probe aShh, primary screen, biochemical, biotinylated probe, 635/667 nm fluorescence (AID 1114); conditions: higher = more signal;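 further: probe is biotin-labelled aShh protein from a stem cell growth factor screen; measures binding of labelled protein to compounds printed on the slide; score merges feature fluorescence at 667 nm with signal-to-noise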
[8] = small-molecule microarray binders of probe aNog, primary screen, biochemical, biotinylated probe, 635/667 nm fluorescence (AID 1115); conditions: higher = more signal;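 further: probe is biotinylated aNog protein used at 0.15 µg/mL for 1 h at 4 C; z-score combines 667 nm fluorescence of each spot with its signal to noise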
[9] = target: Torsin-1A-interacting protein 1 (Homo sapiens) (UniProt Q5JTV8); assay: LAP1 binders from COS7 cell lysate, primary screen, small-molecule microarray, 635/667 nm fluorescence (AID 1116); conditions: COS7-hLAP1 lysate binding, 635 nm fluorescence, higher = more signal
Torsin-1A-interacting protein 1 (Homo sapiens), sequence (Q5JTV8 whole entry, looked up): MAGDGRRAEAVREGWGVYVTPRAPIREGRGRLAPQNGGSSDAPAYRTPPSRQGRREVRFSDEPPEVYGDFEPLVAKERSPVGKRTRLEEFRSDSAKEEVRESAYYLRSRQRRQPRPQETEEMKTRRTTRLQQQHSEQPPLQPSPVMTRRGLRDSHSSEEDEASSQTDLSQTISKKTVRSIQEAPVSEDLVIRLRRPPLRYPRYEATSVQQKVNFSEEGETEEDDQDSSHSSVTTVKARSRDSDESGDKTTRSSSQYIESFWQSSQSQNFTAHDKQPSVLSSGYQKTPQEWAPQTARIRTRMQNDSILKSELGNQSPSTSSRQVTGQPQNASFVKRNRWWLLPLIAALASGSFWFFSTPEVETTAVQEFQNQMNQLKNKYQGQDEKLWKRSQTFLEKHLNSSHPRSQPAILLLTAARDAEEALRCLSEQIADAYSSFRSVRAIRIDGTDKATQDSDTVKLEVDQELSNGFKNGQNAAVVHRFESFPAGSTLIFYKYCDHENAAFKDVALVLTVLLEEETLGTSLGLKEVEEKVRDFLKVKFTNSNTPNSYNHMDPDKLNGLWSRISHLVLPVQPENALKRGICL

[10] = target: Alpha-bungarotoxin (Bungarus multicinctus) (UniProt P60615); assay: alpha-bungarotoxin binders on microarray, profiling panel, artefact control for SMM control protein annotation, biochemical, small-molecule microarray, Alexa647 label, 635/667 nm fluorescence (AID 1117); conditions: alpha-BTX-A647 binding fluorescence, higher = more signal
Alpha-bungarotoxin (Bungarus multicinctus), sequence (P60615 whole entry, looked up): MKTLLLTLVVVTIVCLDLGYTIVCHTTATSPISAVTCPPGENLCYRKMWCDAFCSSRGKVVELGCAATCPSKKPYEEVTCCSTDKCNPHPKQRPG

Structure (SMILES) | composite z-score [1] | z-score [2] | composite z-score [3] | composite z-score [4] | composite z-score [5] | composite z-score [6] | composite z-score [7] | composite z-score [8] | composite z-score [9] | composite z-score [10]
COC(=O)C=CCCc1coc(C=CCNC(=O)OC)n1 | 0.565 | -0.632 | 0.827 | -0.316 | -1.53 | -0.0346 | 0.275 | -0.255 | 0.192 | -0.264
CCOC(=O)[C@H](Cc1ccccc1)NC(=O)CCC1CC(OC(=O)NCc2ccc3c(c2)OCO3)CC2(CCCC(COC(=O)NCCc3ccccc3OC)O2)O1 (stereo not given in full) | 1.39 | -1.11 | 0.816 | 0.627 | 0.157 | -0.0944 | -0.0471 | -0.0125 | 0.775 | 1.11
COC(=O)[C@H]1O[C@@H](c2c(OC)c(OC)c(C)c(OC)c2OC)[C@H](C)[C@@H](O)[C@H]1C | 1.08 | 0.155 | 0.685 | -0.112 | -0.421 | -0.157 | -0.0769 | 0.0947 | 0.407 | 0.101
COc1ccc(COC(=O)NN=C2C[C@@H](O)[C@@H](O)[C@@H]3[C@@H]4C(=O)N(C5CCCCC5)C(=O)[C@@H]4CC[C@H]23)cc1 | -0.605 | -2.37 | -0.877 | 0.979 | -0.0278 | -0.243 | -0.315 | 0.051 | 1.03 | 0.161
CO[C@H]1COC(=O)[C@@H](C)COC(=O)[C@@H](OCc2ccccc2)C=C[C@@H]1C | -0.193 | -1.38 | 0.281 | 0.0243 | -0.642 | -0.0346 | -0.276 | -0.37 | -0.0153 | -0.807
CON=C[C@@H](C)[C@H](OCc1ccccc1)C(C)C | -0.933 | -0.131 | 0.418 | -0.442 | -0.418 | -0.0882 | -0.419 | -0.204 | 1.15 | -0.11
CCOC(=O)[C@H](CC(C)C)NC(=O)CCC1CC(OC(=O)NCc2cccc3ccccc23)CC2(CCCC(COC(=O)NCc3ccncc3)O2)O1 (stereo not given in full) | 1.38 | -1 | 0.554 | -0.118 | -0.376 | 0.0037 | -0.0146 | -0.036 | 0.526 | 0.267
COc1ccc(O[C@H]2C=C[C@@H](c3ccccc3)O[C@@H]2CON=C2[C@H]3CCn4c(=O)n(-c5ccccc5)c(=O)n4[C@H]3[C@H](O)[C@@H]3O[C@H]23)cc1 | 0.807 | -4.67 | 0.505 | 0.719 | -0.21 | -0.0192 | -0.0769 | -0.0855 | 0.24 | 0.974
Cn1c(=O)n2n(c1=O)[C@H]1[C@H](O)[C@@H]3O[C@@H]3C(=O)[C@H]1CC2 | 0.625 | 0.101 | 0.486 | -0.144 | -0.502 | -0.104 | -0.0146 | -0.234 | 0.663 | -0.541
CCN1C(=O)[C@H]2[C@H]3[C@H](O)[C@H](O)CC(=NO[C@@H](C)c4cn([C@H](CO)Cc5ccccc5)nn4)[C@@H]3CC[C@H]2C1=O | 0.696 | -0.262 | 0.636 | 0.711 | -0.209 | -0.0403 | -0.206 | 0.111 | -0.117 | 0.889
O=C1[C@H]2[C@H]3[C@H](O)[C@H](O)CC(=NOC[C@@H](O)COCc4ccco4)[C@H]3CC[C@H]2C(=O)N1Cc1ccccc1 | -1.01 | -0.523 | 0.665 | -0.684 | -1.22 | -0.18 | -0.27 | 0.0444 | -0.193 | -0.309
O=C1C=C[C@@H](O)[C@@H]2[C@@H]3C(=O)N(c4ccc(F)cc4F)C(=O)[C@@H]3CC[C@@H]12 | 0.229 | -0.578 | 0.237 | 0.269 | -0.282 | -0.0405 | -0.153 | -0.252 | 0.804 | 0.0764
CC(CCN1CCCCc2nc(C)c(C)cc21)=NO[C@@H](C)c1cn([C@H](CO)Cc2ccccc2)nn1 | 0.271 | -0.507 | 0.813 | 0.404 | -0.0345 | -0.152 | -0.117 | -0.397 | 0.691 | 0.414
O=C1C[C@@H](O)[C@@H](O)[C@@H]2[C@@H]3C(=O)N(c4cccc(Oc5ccccc5)c4)C(=O)[C@@H]3CC[C@H]12 | -0.252 | 0.33 | 0.43 | 0.118 | -0.294 | -0.128 | -0.366 | -0.341 | 0.132 | 0.62
Cc1cc2c(nc1C)CCCCN2CC(C)ON=C1[C@H]2CCn3c(=O)n(-c4ccccc4)c(=O)n3[C@H]2[C@H](O)[C@@H]2O[C@H]12 (stereo not given in full) | -0.0964 | -4.63 | 0.769 | -0.895 | -1.2 | 0.0839 | 0.258 | 0.0531 | 0.369 | 0.473
O=C1C2=CC[C@H]3C(=O)N(c4cccc(Oc5ccccc5)c4)C(=O)[C@H]3[C@H]2[C@H](O)[C@@H]2O[C@H]12 | 0.792 | -4.64 | 0.516 | 0.0194 | -0.32 | -0.157 | -0.273 | -0.224 | 0.257 | 0.281
CO[C@H]1COC(=O)[C@@H](Cc2ccccc2)NC(=O)[C@@H](C)COC(=O)CCC[C@@H]1C | -0.573 | -2.38 | 0.455 | -0.273 | -0.679 | -0.0478 | 0.0278 | -0.412 | 0.29 | 0.273
CC(C)=CCCC(C)=CCON=C1C[C@@H](O)[C@@H](O)[C@@H]2[C@@H]3C(=O)N(c4cccc(Oc5ccccc5)c4)C(=O)[C@@H]3CC[C@@H]12 | 1.21 | -1.36 | 0.353 | 0.33 | -0.126 | -0.13 | -0.0064 | -0.287 | 0.444 | 0.305
COC(=O)[C@H](C)NC(=O)CCC1CC(OC(=O)NCc2ccc3c(c2)OCO3)CC2(CCCC(COC(=O)NCCc3ccccc3OC)O2)O1 (stereo not given in full) | 0.776 | -0.941 | 0.0048 | -0.173 | 0.351 | -0.219 | -0.206 | -0.0653 | 0.561 | 0.253
COc1cccc([C@H]2Oc3ccc(OC)cc3C(=NOC[C@@H](C)[C@H](OCc3ccccc3)C(C)C)[C@@H]2O)c1 | 0.274 | -2.55 | 0.476 | -0.0749 | 0.619 | -0.206 | -0.0858 | 0.2 | 0.251 | 0.452
CC(CCN1CCCCc2nc(C)c(C)cc21)=NO[C@H](C)c1cn([C@H](CO)Cc2ccccc2)nn1 | 0.0596 | -1.13 | 0.708 | -0.418 | -0.763 | 0.103 | 0.163 | -0.208 | 0.488 | -0.276
CCOC(=O)[C@H](Cc1ccccc1)NC(=O)CCC1CC(OC(=O)NCCc2ccc(F)cc2)CC2(CCCC(COC(=O)NCC3CCCCC3)O2)O1 (stereo not given in full) | 1.38 | -0.019 | 1.03 | 0.325 | -0.207 | -0.232 | -0.2 | -0.273 | 0.237 | 0.289
CCOC(=O)[C@H](CC(C)C)NC(=O)CCC1CC(OC(=O)NCc2ccc3c(c2)OCO3)CC2(CCCC(COC(=O)NCC3CCCCC3)O2)O1 (stereo not given in full) | 1.39 | -1.49 | 0.894 | -0.0184 | -0.381 | -0.0087 | 0.131 | -0.367 | 0.711 | 0.415
COCOc1ccc(Br)cc1C(=O)[C@@H]1O[C@H]1c1cccc(OC)c1 | -0.392 | -3.74 | 0.377 | -0.213 | -0.187 | -0.148 | -0.136 | -0.0428 | 0.616 | 0.187
